According to PubChem BioAssay (NCI):
This is part of a sample that, as a whole, favours compounds with a hit. Of some 83,000 tested, about 20% had one in any assay.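 48-hour exposure, single concentration, 96-well plates; percent growth endpoint where 0 means no net growth. Active: below 10.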 A number with no mark means an inactive call. Activity calls are given as the source filed them.

What was measured:
Experiment in all cases: NCI-60 one-dose screen, 48 h (100 = growth as untreated, 0 = no growth, -100 = all killed)
Conditions in all cases: 10 µM unless noted
[1] = system: NCI-H23 lung
[2] = system: NCI-H226 lung
[3] = system: HOP-62 NSCLC
[4] = system: HOP-92 NSCLC
[5] = system: NCI-H522 lung
[6] = system: A549/ATCC NSCLC
[7] = system: 786-0 renal
[8] = system: COLO 205 colon
[9] = system: NCI-H460 lung

Structure (SMILES) | growth [1] | growth [2] | growth [3] | growth [4] | growth [5] | growth [6] | growth [7] | growth [8] | growth [9]
COc1ccc2c(c1)C(=O)CC(c1ccccc1OC)O2 (stereo unspecified) | 86.9% | 93.8% | 92.6% | 94.3% | 93% | 96% | 104% | 109% | 
C=C1C(=O)O[C@H]2[C@H]1CC/C(CNC(=O)CCc1ccc(OC)cc1)=C\CC[C@@]1(C)O[C@@H]21 | 85.3% | 89.9% | 83.6% | 19.8% | 20.2% | 81.7% | 34% | 15.1% | 90.4%
O=C(/C=C/c1ccc(Cl)cc1)c1ccc(NC(=O)N2CCN(c3cc4c(cc3F)c(=O)c(C(=O)O)cn4C3CC3)CC2)cc1 | 87.4% | 89.4% | 106% | 92.9% | 66.9% | 95.8% | 86.5% | 115% | 87.8%
O=C(Cc1ccc(/C=C/C(=O)c2nccs2)cc1)Nc1ccccc1 | 97.3% | 100% | 103% | 91.3% | 78.5% | 88.8% | 93.8% | 122% | 103%
CCOC(=O)/C(C#N)=C1/NNC(=Nc2cccnc2)S1 | 97.7% | 96.2% | 90.8% | 93.9% | 85.3% | 85.3% | 98% | 103% | 99.3%
CCNC(=O)Oc1ccc(/C(=C(\C)c2ccccc2)c2ccc(OCCCN(C)C)cc2)cc1 | 75.8% | 99.2% | 87.4% | 69.4% | 86.4% | 78.9% | 64.2% | 54.5% | 87.1%
NCCCCCCNc1cc(-c2cccc(OC(F)(F)F)c2)nc2ccc(N3CCCC3)cc12 | 0.0621% (active) | 81.2% | -33.3% (active) | 39.3% | -44.5% (active) | 16.6% | -65.2% (active) | -62.1% (active) | -91.8% (active)
c1ccc2c(-c3nccs3)c[nH]c2c1 | 96.2% | 97% | 99.2% | 89.7% | 92.2% | 100% | 88.8% | 119% | 105%
N#CC1C(C#N)C(C(=O)c2ccc(Br)cc2)N2c3ccccc3C=CC12 (stereo unspecified) | 79.2% | 64.7% | 75.1% | 55.5% | 78.6% | 65.8% |  | 3.37% (active) | 96.2%
CCN(CC)CCCC(C)Nc1cc(O)cc2cccnc12 (stereo unspecified) | 98.8% | 112% | 104% | 89.4% | 125% | 96.2% | 118% | 74.5% | 108%
CCc1c2c(nc3ccc(OCc4ccc(B(O)O)cc4)cc13)-c1cc3c(c(=O)n1C2)COC(=O)[C@]3(O)CC | -35.8% (active) | -21.4% (active) | -17% (active) | -4.54% (active) | -9.3% (active) | 7.22% (active) | -13.7% (active) | 13.6% | 2.12% (active)
C=C1C(=O)O[C@H]2[C@H]1CC/C(COC(=O)NCC(C)c1ccc(CC(C)C)cc1)=C\CC[C@@]1(C)O[C@@H]21 (stereo partly specified) | 30.7% | 61.4% | 82.2% | -33.3% (active) | -64.1% (active) | 73% | -87.7% (active) | -50.3% (active) | 19.7%
CN1CCN(C(=O)[C@]23CCC(C)(C)C[C@H]2C2=CC[C@@H]4[C@@]5(C)C/C(=C/c6cccnc6)C(=O)C(C)(C)[C@@H]5CC[C@@]4(C)[C@]2(C)CC3)CC1 | 72.8% | 79.7% | 85.2% | 40.7% | 49.4% | 47% | 73.7% | 42.9% | 31.9%
COc1cc(CC(=O)c2ccc(O)c(OC)c2)ccc1O | 103% | 81.9% | 91.4% | 84.5% | 88.4% | 79.5% | 104% | 107% | 100%
CCCCN1C=CCN(CCCC)C1 | 65.4% | 82.9% | 84.1% | 50.2% | 47.7% | 66.7% | 73.9% | 30.4% | 50.1%
Cc1nn(-c2ccccc2)c(Cl)c1/C=C/C(=O)c1ccc(F)cc1 | 94.6% | 85.8% | 89.5% | 88.1% | 69.4% | 83.8% | 12.6% | 105% | 
O=[N+]([O-])CC(c1ccccc1F)c1c[nH]c2ccccc12 (stereo unspecified) | 82.5% | 81.9% | 69% | 80.9% | 23.2% | 70% | 87.7% | 80.4% | 94.8%
COc1cc2cc(CN3CCN(c4nccc(-c5ccc6ccccc6c5)n4)CC3)c(=O)[nH]c2cc1OC | 97.3% | 96.5% | 96.2% | 98.4% | 85.6% | 2.34% (active) | 32.7% | 80% | -35.9% (active)
Cc1ccc(CNc2c3ccccc3nc3cc(NC(=O)CCN4CCCC4)ccc23)cc1 | -48.1% (active) | 35% | 19.9% | -0.443% (active) | -41.2% (active) | -36.9% (active) | 22.3% | -40.3% (active) | -64.7% (active)
C=C1C(=O)O[C@H]2[C@H]1CC/C(CNC(=O)c1cccc3ccccc13)=C\CC[C@@]1(C)O[C@@H]21 | 70.1% | 78% | 93.1% | -11% (active) | -46.7% (active) | 76.9% | 32.2% | 28.5% | 78.6%
CCN(CC)c1ccc(C(=O)c2ccccc2)cc1 | 96.4% | 87.9% | 91.2% | 89.6% | 87.2% | 89.4% | 103% | 111% | 104%
O=C(Nc1ccc(-c2ccc3c(c2)NC(=O)/C3=C\c2ccc[nH]2)cc1)NC1CC1 | 55.1% | 101% | 113% | 125% | 89.6% | 102% | 110% | 115% | 59.8%
COc1cccc(-c2nc3occn3c2-c2ccnc(NCCCNS(=O)(=O)c3ccc(C(F)(F)F)cc3)n2)c1 | 99.3% | 80.5% | 103% | 104% | 86.9% | 89.7% | 86.8% | 70% | 89.8%
NC(=NCCCOc1ccc(F)cc1)Nc1ccc(I)cc1 | 65.5% | 93.7% | 80.4% | 69.8% | 56.9% | 70.4% | 72.9% | -66.8% (active) | 81.8%
NC(=O)Nc1ccc(-n2cnc3cc(-c4ccc(O)cc4)ccc32)cc1 | 103% | 110% | 104% | 149% | 73.3% | 96.8% | 109% | -20.8% (active) | 
